Source: PubChem BioAssay
AmpC no deterg – blocks E. coli AmpC beta-lactamase in detergent-free assay | P00811 | AmpC nitrocefin hydrolysis, absorbance 480 nm, 0.0001% Triton | Potency, µM (doses to about 57.1 µM), for the others: top-dose activity change, negative = inhibition, most hits filed as inhibitors | hit rate 0.52% among 330,000 | AID 485341;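 also: plate controls were no compound for no effect and no enzyme for full effect; nearly all actives have a fitted effect of over 20% in size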
Target sequence (P00811 whole entry, looked up): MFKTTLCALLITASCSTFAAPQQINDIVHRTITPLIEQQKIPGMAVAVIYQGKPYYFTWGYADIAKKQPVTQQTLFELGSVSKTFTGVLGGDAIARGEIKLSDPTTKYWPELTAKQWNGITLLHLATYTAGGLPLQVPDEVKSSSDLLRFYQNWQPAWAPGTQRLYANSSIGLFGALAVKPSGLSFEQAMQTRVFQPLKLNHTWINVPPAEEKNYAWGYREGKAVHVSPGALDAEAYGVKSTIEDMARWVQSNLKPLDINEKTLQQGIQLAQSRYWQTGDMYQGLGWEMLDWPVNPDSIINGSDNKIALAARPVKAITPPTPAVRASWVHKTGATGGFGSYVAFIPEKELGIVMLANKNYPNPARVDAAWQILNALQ
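20 mM phosphate pH 7.0 + 0.01% (detergent screen) or 0.0001% Triton X-100; 5.3 nM AmpC reagent; cpd preinc 15 min RT; nitrocefin (800 uM stock) to start; A480 q20 s × 4 min; Activity was normalised to no-enzyme and no-compound control wells.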
Pf growth 48h – P. falciparum growth inhibition at 48 hours (one generation). P. falciparum luciferase growth in erythrocytes, 48 h. Potency, µM (titrated, usually from 28.7 µM), without a hit: at the highest dose activity change, negative = inhibition, most hits filed as inhibitors. hit rate 5.9% among 310,000. AID 504832; also: % is scaled to controls: 0 for no effect and ±100 for the full control effect
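Erythrocytes infected with P. falciparum carrying an integrated firefly luciferase reporter (2% hematocrit, 0.1% parasitemia final) were exposed to compounds in RPMI 1640 with 0.5% Albumax at 37 C, 5% CO2. Growth inhibition was scored as reduced luminescence.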
SARS PLP yeast – SARS-CoV PLP inhibition in yeast | Potency, µM (top dose mostly 32.9 µM), for inactives: top-dose activity, positive = growth rescue, actives largely listed as activators | AID 485353 | S. cerevisiae expressing SARS-CoV PLpro, growth rescue | hit rate 0.19% among 330,000; calls by dose curve; also: 0% is about no effect; nearly all actives have a fitted effect of over 55% in size
Pf growth 96h – inhibits malaria parasite growth, 96 h; P. falciparum luciferase reporter growth, 96 h; Potency, µM (top dose mostly 28.7 µM), for the others: at the top dose activity change, negative = inhibition, actives largely listed as inhibitors; hit rate 6.9% among 320,000; also: % is scaled to controls: 0 for no effect and ±100 for the full control effect
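P. falciparum expressing integrated firefly luciferase grown in erythrocytes (2% hematocrit, 0.05% parasitemia final) with compounds for 96 hours at 37 C, 5% CO2. Growth inhibition read as loss of luminescence after adding luciferase detection reagent.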
AmpC detergent – inhibitors of E. coli AmpC beta-lactamase with detergent; AmpC hydrolysis of nitrocefin, absorbance 480 nm, 0.01% Triton; Potency, µM (series often up to 114 µM), for the others: top-dose activity change, negative = inhibition, usual class: inhibitors; hit rate 0.041% among 370,000; AID 485294;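 also: 0% = no-compound wells and -100% = no-enzyme wells; nearly all actives have a fitted effect of over 25% in size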
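AmpC (5.3 nM in the dispensed reagent) in 20 mM phosphate pH 7.0 with 0.01% (detergent screen) or 0.0001% Triton X-100 was preincubated with compounds for 15 min at room temperature. Nitrocefin was then added from an 800 uM solution, and hydrolysis was followed at 480 nm.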
Sm TGR inh – inhibitors of Schistosoma mansoni thioredoxin glutathione reductase. Q962Y6. purified TGR, DTNB reduction, TNB absorbance 405 nm. Potency, µM (doses to about 114 µM), without a hit: at the highest dose activity change, negative = inhibition, most hits filed as inhibitors. hit rate 3% among 360,000. AID 485364; also: % is scaled to controls: 0 for no effect and ±100 for the full control effect; nearly all actives have a fitted effect of over 60% in size
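TGR 20 nM + NADPH 100 uM (dispensed conc.), cpd preinc 15 min RT; start with NADPH (500 uM addition) then DTNB (15 mM addition). Kinetic TNB absorbance, 405 nm filter. Four-parameter Hill fit across titration.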
* = called active by the depositor; i = inactive; ? = inconclusive; / = no result given; [ ] = dose if it differs, or a comment. This is a sample that favours compounds with a hit; in the whole collection about 12% have one here. Unless noted, calls follow the shape of the dose curve; as a rule, active = well fitted curve in the direction sought with a large enough effect; inconclusive = small, poorly fitted or top-dose-only effect, or another doubt; inactive = no such curve, though single readings can be large; an effect the other way counts as inactive or inconclusive. Potency is read from the fitted curve at half-maximal effect.

SMILES	AmpC no deterg	Pf growth 48h	SARS PLP yeast	Pf growth 96h	AmpC detergent	Sm TGR inh
Cc1cccc(NC(=O)COc2coc(CN3CCN(c4ccccc4)CC3)cc2=O)c1	-3%	9.3µM*	3%	?	3%	?
Oc1ccc(/C=N/N2CCCCC2)c(O)c1O	-16%	-14%	1%	15%	-4%	35µM*
O=Cc1c(Sc2ccccn2)nc2ccccn2c1=O	-16%	?	-4%	?	1%	-20%
COc1cccc2cc(C(=O)Nc3ccc(CC(=O)O)cc3)c(=O)oc12	/	/	/	/	-1%	-6%
O=C(CCN1CCc2ccccc2CC1)c1ccc2c(c1)OCCO2	-23%	/	-36%	1%	-15%	0.35µM*
Cn1c(N)c(C(=O)COC(=O)c2ccc(Cl)c(S(=O)(=O)N3CCCC3)c2)c(=O)n(C)c1=O	107%	8.3µM*	0%	?	-4%	6%
O=C(Nc1ccc(-c2nc3c(ccc4ccccc43)o2)cc1)c1ccco1	-3%	/	-11%	1.9µM*	-2%	3%
COCCNc1nc(-c2cc(C)n(CCc3ccc(OC)cc3)c2C)cs1	22%	2.6µM*	1%	?	?	?
Nc1nnc(SCC(=O)c2ccc3c(c2)NC(=O)CO3)s1	-26%	6%	1%	?	-8%	-5%
Brc1c(CSc2nc3ccccc3s2)nc2ncccn12	3%	3%	-48%	3.3µM*	-8%	-11%
O=C(O)/C=C/C(=O)Nc1ccccc1-c1ccccc1	-10%	-2%	-37%	149%	9%	10µM*
CN(C)S(=O)(=O)c1ccc(Cl)c(NC(=O)CN2CCCCCC2)c1	22%	?	0%	-1%	-1%	-9%
Cn1c(-c2ccc3ccccc3n2)[n+](C)c2ccccc21	7%	?	0%	0.93µM*	-3%	89%
O=S(=O)(NCC(c1ccco1)N1CCN(c2ccccc2)CC1)c1cc(F)ccc1F (configuration not stated)	/	/	/	/	3%	1%
Cc1cc(N2CCN(Cc3nc(-c4ccc(F)cc4)oc3C)CC2)cc(C)n1	24%	?	0%	12µM*	1%	-20%
CCN(CC)CCCNC(=O)c1c(O)c2ccccc2n(Cc2ccccc2)c1=O	45%	9.3µM*	5%	44%	-5%	4%
C/C(=N/NC(=O)CNC(=O)/C=C/c1ccco1)c1ccc(Cl)cc1	-2%	58%	-2%	?	-1%	8.9µM*
CCCCNC(=O)c1cc(-c2ccc(OC)c(OC)c2)on1	9%	/	1%	3.3µM*	-9%	1%
CC(C)(C)OC(=O)NCCCC[C@H](NC(=O)c1nc[nH]c1C(=O)NC1CCN(C(=O)OC(C)(C)C)CC1)C(=O)OC(C)(C)C	180%	2.1µM*	-4%	2.3µM*	-6%	-21%
Cn1cnnc1SCc1ccc(C(=O)N=Nc2c(O)n(C)c3ccccc23)cc1	86%	?	-1%	10µM*	-6%	-7%
CN(C)c1cccc(NC(=O)c2ccco2)c1	-25%	-11%	-4%	86%	3%	-2%
CC[C@@H](C(=O)n1nc(C)cc1C)[C@H](NS(=O)(=O)c1ccc(C)cc1)c1ccccc1	-11%	/	-19%	?	-4%	-14%
CCOc1ccc2c(c1)c(=O)c(S(=O)(=O)c1ccc(Cl)cc1)cn2Cc1ccccc1C	/	/	/	/	-2%	-8%
O=C(CCC1COc2ccccc2O1)NCC1COc2ccccc2O1 (configuration not stated)	2%	1%	0%	/	?	-4%
O=C(O)/C=C/C(=O)Nc1ccc(C(=O)c2ccccc2)cc1	200%	-19%	1%	?	-11%	-15%
SMILES	AmpC no deterg	Pf growth 48h	SARS PLP yeast	Pf growth 96h	AmpC detergent	Sm TGR inh
CC1(C)CC(=O)C2=C(C1)N(CCN1CCOCC1)C1=C(C(=O)CC(C)(C)C1)C2c1ccc(Cl)cc1	107%	5.2µM*	0%	?	-1%	-1%
O=S(=O)(/N=C(/Sc1ccccc1)c1ccccc1)c1ccccc1	-12%	/	3%	51%	0%	1.8µM*
CC(=O)Nc1ccc(OC(=O)c2cccnc2)cc1	-12%	?	-1%	1.2µM*	0%	1%
C/C(=N\OCC(=O)OCC(=O)N(Cc1ccccc1)C(C)(C)C)c1ccc2c(c1)OCO2	-24%	30%	3%	39%	1%	2%
OCC#CCSc1nnc(-c2ccncc2)o1	-17%	16%	10%	0.29µM*	-9%	?
COc1ccc(NC(=O)CN(C)C(=O)c2cccc(S(=O)(=O)N3CC4(C)CC3CC(C)(C)C4)c2)cc1 (configuration not stated)	137%	?	-1%	?	-12%	5%
COC(=O)C1=C(C)N(Cc2ccccc2)C(=NCc2cc(OC)c(OC)c(OC)c2)N[C@H]1CCc1ccccc1	107%	13µM*	-15%	?	?	0%
CC(C)Sc1ncc(Cl)c(C(=O)Nc2nnc(C(C)C)s2)n1	/	/	/	/	15%	0%
Cc1ccc(C)c(Nc2nc(N)c3ccccc3n2)c1	-36%	46%[5.75 µM]	-3%	88%	-14%	8%
CN(c1ccc(C(=O)NCc2ccncc2)cc1)S(=O)(=O)c1ccc(Cl)cc1	2%	23%	0%	0%	3%	0%
CCOC(=O)NNC1CC(=O)N(c2ccccc2)C1=O (configuration not stated)	-12%	28%	1%	38%	-12%	8%
Cc1ccc(-c2n[nH]c3c2C(c2cccs2)N(c2ccc(Cl)cc2)C3=O)cc1 (configuration not stated)	/	/	/	/	5%	2%
COc1ccc(-c2oc3ncnc(N)c3c2-c2ccccc2)cc1	-27%	/	1%	-19%	4%	-8%
O=C(NCC(=O)N(c1ccc2c(c1)OCO2)C(C(=O)NC1CCCC1)c1ccncc1)c1ccco1 (configuration not stated)	-26%	17%	2%	-13%	8%	?
CC1Cc2ccccc2N1C(=O)CSc1nncs1 (configuration not stated)	-12%	-27%	4%	?	-10%	-4%
C[C@H](NC(=O)c1nc[nH]c1C(=O)NC1CCN(C(=O)OC(C)(C)C)CC1)C(=O)OC(C)(C)C	15%	-10%	1%	?	-8%	-6%
Cc1ccc(Cl)cc1N1CCN(C(=O)COc2cc(=O)n(C)c3ccccc23)CC1	/	/	/	/	18%	6%
O=C(N/N=C/c1c(O)n(-c2cccc3ccccc23)c(=O)[nH]c1=O)c1ccncc1	-35%	10%	2%	51%	3%	14µM*
O=C(Cn1ncc(Cl)c(Cl)c1=O)NC1CCCCC1	-18%	-24%	-30%	?	7%	25µM*
